Reference: PubChem BioAssay (NCATS)
“And” between values parts separate entries of the source, which are not always exact repeats. Equal values may be shown once. Records with an inconclusive call do not appear. The source made the active and inactive calls. Unless noted, calls come from the whole dose curve; as a rule, active = well fitted curve in either direction with a large enough effect (not every such curve was filed as active); inconclusive = small, poorly fitted or top-dose-only effect, or another doubt; inactive = flat fitted curve, though single readings scatter.

How the values were obtained:
[1] = AP1 Signaling Pathway (AID 357); settings: ME-180 AP-1-bla reporter, EGF-induced, beta-lactamase ratio, 5 h;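 note: ME-180 reporter cells stimulated with EGF at its EC50 level; % is set by controls: 0 for no effect and ±100 for the full control effect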
Outline: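 Titration-series screen for positive or negative modulators of EC50 EGF-induced signaling in ME-180 cells carrying an AP-1-driven beta-lactamase reporter. After 5 hours at 37 degrees Celsius, CCF4 460nm/530nm emission ratio gave %Activity; AC50 values derived.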

[2] = NFAT Signaling Pathway (AID 444); settings: Jurkat NFAT-bla M1, carbachol, beta-lactamase ratio, 5 h; at 17.2 µM (top of the series);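 note: carbachol stimulus at about its EC50 of 1 µM final; % is set by controls: 0 for no effect and ±100 for the full control effect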
Outline: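 Read-out: CCF4 FRET ratio (460 nm/530 nm) after 1 h RT dye loading, used for %activity and AC50 from titration series. Cells: Jurkat NFAT-β-lactamase/M1 line, treated with compound plus 1 uM carbachol for 5 h, 37 °C.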

[3] = Stat Signaling Pathway (AID 446); settings: ME-180 (cervical carcinoma) SIE beta-lactamase reporter, IL-6 stimulated, 5 h; at 17.2 µM (top of the series);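 note: ME-180 cervical cancer cells given 40 pM IL-6 alongside compound; SIE-controlled beta-lactamase reporter measured as 460/530 nm FRET emission ratio; % is set by controls: 0 for no effect and ±100 for the full control effect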
Outline: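 IL-6/STAT signaling read in ME-180 cells via an SIE beta-lactamase reporter. Stimulus was 40 pM IL-6 (its AC50) for 5 hrs, so both activation and inhibition register.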

[4] = molecular target: Cytochrome P450 1A2 (Homo sapiens) (UniProt P05177); experiment: p450-cyp1a2 (AID 410; calls by dose curve; note: potency is the fitted concentration of half-maximal effect;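 for activity change, negative = inhibition: -100% = full effect of reference inhibitor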); settings: recombinant CYP1A2, luciferin-ME demethylation, luminescence; series mostly up to 25.6 µM
Outline: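 20nM CYP1A2 with 100uM Luciferin-ME (at Km) in 100mM KPO4; compound preincubated 10 min, NADPH regeneration added, 60 min at room temperature. Luciferin quantified by luminescence after detection reagent; normalized to 57 uM furafylline.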

[5] = molecular target: Glucocorticoid receptor (Homo sapiens) (UniProt P04150); experiment: GR-GFP Redistribution (AID 450;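 active = compounds whose dose series gives a full or clear partial fitted curve of increased nuclear translocation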; note: potency is the fitted concentration of half-maximal effect); settings: U2OS GR-GFP nuclear translocation, laser cytometry, 2 h
[6] = molecular target: Glucocorticoid receptor (Homo sapiens) (UniProt P04150); experiment: GR-EFC Redistribution (AID 451; calls by dose curve; note: potency is the fitted concentration of half-maximal effect); settings: CHO-K1 GR-EFC translocation, beta-gal luminescence, 2 h
Outline: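 Translocation of GR-ED fusion to nuclear EA restores b-gal, read by luminescence after 1 h room-temperature detection. Engineered CHO-K1 biosensor cells, 1,000/well, exposed 2 h at 37 C to titrations up to 46 uM final.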

[7] = molecular target: Mitogen-activated protein kinase 10 (Mus musculus) (UniProt Q61831); experiment: JNK3 AlphaScreen Assay (AID 530); settings: JNK3 lysate, c-Jun phosphorylation; series mostly up to 25.6 µM;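 note: kinase came from lysate of stimulated human HepG2 cells; signal reports phosphorylation of biotinylated GST-cJun 1-79 at Ser73 with 10 µM ATP; % is set by controls: 0 for no effect and ±100 for the full control effect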
Outline: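 Compound titrations were preincubated 15 minutes at room temperature with substrate, antibody and pre-activated JNK3-containing HepG2 lysate. Reactions were started with 10 uM ATP and stopped with EDTA-containing bead buffer for AlphaScreen detection.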

[8] = Cell Viability - BJ (AID 421; calls by dose curve;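 note: potency is the fitted concentration of half-maximal effect; cells exposed to compound for 40 hours at 37 °C before readout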); settings: BJ fibroblast viability, qHTS
Outline: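 Quantitative HTS: ATP depletion in BJ cells after 40 hr compound exposure in complete culture medium, detected with CellTiter-Glo; AC50 from standard Hill fits.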

[9] = Cell Viability - Jurkat (AID 426;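 active = dose-dependent loss of cell ATP signal giving a full or clear fitted curve, ranked by lower potency value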; note: potency is the fitted concentration of half-maximal effect); settings: qHTS
Outline: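 Jurkat (Clone E6-1) cells, 5000/well in complete medium, exposed to compounds for 40 hr at 37C; intracellular ATP measured by CellTiter-Glo luminescence after 20 min at room temperature. AC50 from Hill fits.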

[10] = Cell Viability - HepG2 (AID 433; calls by dose curve;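 note: potency is the fitted concentration of half-maximal effect; potency for ATP loss meaning cytotoxicity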); settings: qHTS
Outline: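 HepG2 cells, 1500 per well, treated 40 hr at 37 °C in complete medium; viability from intracellular ATP by CellTiter-Glo luminescence. Normalized to DMSO and 100 uM tamoxifen; AC50 from Hill fit of qHTS concentration-response.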

[11] = Cell Viability - N2a (AID 540; active = well fitted curve in the direction sought with a large enough effect; an effect the other way counts as inactive or inconclusive; note: potency is the fitted concentration of half-maximal effect; nearly all actives have a fitted effect of over 45% in size); settings: N2a mouse neuroblastoma cell viability; activity change, negative = cytotoxicity: at 92.2 µM (top of the series)
Outline: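 Mouse neuroblastoma N2a cells, 1500/well, exposed to compounds 40 h at 37 °C in complete medium. Viability measured as cellular ATP by CellTiter-Glo luminescence; AC50 from Hill fits of concentration-response.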

[12] = Cell Viability - NIH 3T3 (AID 541; active = well fitted curve in the direction sought with a large enough effect; an effect the other way counts as inactive or inconclusive;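 note: plate controls were DMSO alone for no effect and tamoxifen positive control for full effect; nearly all actives have a fitted effect of over 25% in size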); settings: NIH 3T3 cell viability, qHTS; activity change, negative = cytotoxicity: at 92.2 µM (top of the series)
Outline: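 Mouse NIH 3T3 fibroblasts, 1000 cells/well, rested 5 hr at 37 °C, then exposed to compound for 40 hr at 37 °C in complete medium. Viability read as intracellular ATP by CellTiter-Glo luminescence; AC50 from Hill-equation fits of concentration-response data.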

[13] = Cell Viability - HUV-EC-C (AID 542; active = well fitted curve in the direction sought with a large enough effect; an effect the other way counts as inactive or inconclusive; note: potency is the fitted concentration of half-maximal effect; nearly all actives have a fitted effect of over 35% in size); settings: HUV-EC-C endothelial cell viability, qHTS; series mostly up to 92.2 µM
Outline: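 HUV-EC-C human vascular endothelial cells, 1000/well, exposed to compound for 40 hr at 37 °C in complete medium. Intracellular ATP was read by CellTiter-Glo luminescence. AC50 came from Hill-equation fits of concentration-response data.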

[14] = Cell Viability - H-4-II-E (AID 543; active = well fitted curve in the direction sought with a large enough effect; an effect the other way counts as inactive or inconclusive; note: % is set by controls: 0 for no effect and ±100 for the full control effect; nearly all actives have a fitted effect of over 35% in size); settings: H-4-II-E rat hepatoma viability; series mostly up to 92.2 µM
Outline: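 Rat hepatoma H-4-II-E cells, 1500 per well, treated 40 h at 37 °C in complete medium. Cellular ATP read by CellTiter-Glo luminescence; AC50 from Hill fits of concentration-response.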

[15] = Cell Viability - Renal Proximal Tubule (AID 545; active = well fitted curve in the direction sought with a large enough effect; an effect the other way counts as inactive or inconclusive;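 note: 0% = DMSO only and -100% = 100 µM tamoxifen; nearly all actives have a fitted effect of over 40% in size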); settings: renal proximal tubule cells viability, primary cells of rat origin; activity change, negative = cytotoxicity: at 91.7 µM (top of the series)
Outline: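 Rat renal proximal tubule primary cells, 1000/well, exposed to compounds for 40 hr at 37 °C in complete medium; cellular ATP read by CellTiter-Glo luminescence. AC50 from concentration-response fitted with standard Hill equation.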

Glucocorticoid receptor (Homo sapiens), sequence (P04150 whole entry, looked up, the tested form may be a part): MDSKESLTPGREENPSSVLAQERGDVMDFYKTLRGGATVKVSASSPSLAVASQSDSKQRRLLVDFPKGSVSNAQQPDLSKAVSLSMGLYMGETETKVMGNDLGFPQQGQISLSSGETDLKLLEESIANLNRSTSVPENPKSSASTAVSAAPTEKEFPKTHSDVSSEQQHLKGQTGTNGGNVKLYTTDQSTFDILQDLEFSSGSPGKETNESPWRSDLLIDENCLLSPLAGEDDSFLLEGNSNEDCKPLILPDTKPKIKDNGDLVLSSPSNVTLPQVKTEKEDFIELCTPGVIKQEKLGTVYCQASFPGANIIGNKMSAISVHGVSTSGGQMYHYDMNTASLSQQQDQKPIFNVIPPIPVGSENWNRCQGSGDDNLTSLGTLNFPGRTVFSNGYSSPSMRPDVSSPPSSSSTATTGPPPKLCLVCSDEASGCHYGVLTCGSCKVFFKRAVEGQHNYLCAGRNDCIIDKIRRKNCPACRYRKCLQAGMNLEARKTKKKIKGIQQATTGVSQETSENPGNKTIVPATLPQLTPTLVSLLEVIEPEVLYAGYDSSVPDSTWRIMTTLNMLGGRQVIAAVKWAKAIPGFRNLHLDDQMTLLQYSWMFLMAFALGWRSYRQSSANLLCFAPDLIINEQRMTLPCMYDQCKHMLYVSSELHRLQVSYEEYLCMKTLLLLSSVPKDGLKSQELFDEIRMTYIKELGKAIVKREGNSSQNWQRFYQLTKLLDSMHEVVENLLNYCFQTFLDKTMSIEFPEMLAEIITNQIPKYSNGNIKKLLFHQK
Cytochrome P450 1A2 (Homo sapiens), sequence (P05177 whole entry, looked up): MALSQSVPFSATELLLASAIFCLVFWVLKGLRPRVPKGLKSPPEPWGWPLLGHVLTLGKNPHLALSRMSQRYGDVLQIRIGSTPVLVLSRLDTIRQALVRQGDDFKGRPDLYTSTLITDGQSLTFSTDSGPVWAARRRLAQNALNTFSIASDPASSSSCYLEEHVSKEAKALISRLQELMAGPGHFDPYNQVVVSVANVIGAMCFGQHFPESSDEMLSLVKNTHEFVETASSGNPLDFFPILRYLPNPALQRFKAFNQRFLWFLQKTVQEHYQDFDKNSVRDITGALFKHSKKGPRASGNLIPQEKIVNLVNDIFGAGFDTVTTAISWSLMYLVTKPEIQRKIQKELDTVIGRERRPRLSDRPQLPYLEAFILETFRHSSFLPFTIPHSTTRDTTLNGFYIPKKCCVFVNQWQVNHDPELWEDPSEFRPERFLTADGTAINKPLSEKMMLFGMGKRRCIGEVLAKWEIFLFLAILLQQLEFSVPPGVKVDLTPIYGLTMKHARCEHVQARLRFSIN

CC(=O)OCC(=O)[C@@]1(O)CC[C@H]2[C@@H]3CCC4=CC(=O)C=C[C@]4(C)[C@H]3[C@@H](O)C[C@@]21C
inactive: activity change, negative = inhibition ([1]; at 17.2 µM (top of the series)) 11.9% | activity change, negative = inhibition [2] -6.54% | activity, negative = inhibition [3] -3.24%

COc1cc(NS(C)(=O)=O)ccc1Nc1c2ccccc2nc2ccccc12
active: Potency [4] 7.94 µM
inactive: activity change, negative = inhibition ([1]; at 38 µM (top of the series)) -9.96% | Potency [5] > 46 µM | Potency [6] > 46 µM

C[C@@H]1C[C@H]2[C@@H]3CCC4=CC(=O)C=C[C@]4(C)[C@@]3(F)[C@@H](O)C[C@]2(C)[C@H]1C(=O)CO
inactive: activity change, negative = inhibition ([1]; at 17.2 µM (top of the series)) 0.15% | activity change, negative = inhibition [2] -16.3% | activity, negative = inhibition [3] 1.17% | Potency [5] > 20.6 µM

C[C@H]1[C@H](NC(=O)/C(=N/OC(C)(C)C(=O)O)c2csc(N)n2)C(=O)N1S(=O)(=O)O (stereo in doubt)
inactive: activity change, negative = inhibition ([1]; at 17.2 µM (top of the series)) 1.44% | Potency [4] | activity change, negative = inhibition [2] 3.56% | Potency [5] > 20.6 µM | Potency [6] > 20.6 µM | outcome [7]

CC(O)(P(=O)(O)O)P(=O)(O)O
inactive: activity change, negative = inhibition ([1]; at 17.2 µM (top of the series)) -1.23% | Potency [4] | activity change, negative = inhibition [2] -2.6% | outcome [7]

CC(C)(C)CC(C)(C)c1ccc(OCCOCC[N+](C)(C)Cc2ccccc2)cc1
active: Potency [8] 52.9 µM | Potency [9] 26.8 µM | Potency [10] 57.8 µM | Potency [11] 5.01 µM | activity change, negative = cytotoxicity [12] -129% | Potency [13] 50.1 µM | activity change, negative = cytotoxicity [15] -90%
inactive: activity change, negative = inhibition ([1]; at 17.2 µM (top of the series)) -12.6% | activity, negative = inhibition [3] -2.12% | outcome [7] | Potency [14]

CN1CCN(C(c2ccccc2)c2ccccc2)CC1
inactive: activity change, negative = inhibition ([1]; at 17.2 µM (top of the series)) 4.01% | Potency [4] | activity, negative = inhibition [3] 3.06% | Potency [5] > 20.6 µM | Potency [6] > 20.6 µM | outcome [7]

CCN(CCCc1ccccc1)CCCc1ccccc1
inactive: activity change, negative = inhibition ([1]; at 17.2 µM (top of the series)) 18.6% and 13.2% | outcome [7]
active: Potency [4] 3.98 µM | activity change, negative = inhibition [2] -87%

CC(=O)OCC(=O)[C@@]1(O)[C@H](C)C[C@H]2[C@@H]3CCC4=CC(=O)C=C[C@]4(C)[C@@]3(F)[C@@H](O)C[C@@]21C
inactive: activity change, negative = inhibition ([1]; at 17.2 µM (top of the series)) -10.4% | activity change, negative = inhibition [2] 29.8% | activity, negative = inhibition [3] -9.24%

Cc1cccc(C)c1NC(=O)CN1CCN(CCCC(c2ccc(F)cc2)c2ccc(F)cc2)CC1
inactive: activity change, negative = inhibition ([1]; at 17.2 µM (top of the series)) 4.39% | activity change, negative = inhibition [2] 5.94% | activity, negative = inhibition [3] -20% | outcome [7]

C[C@]12CC[C@H]3[C@@H](CCC4=CC(=O)CC[C@@]43C)[C@@H]1CC[C@@H]2C(=O)CO
active: Potency [5] 0.0356 µM
inactive: activity change, negative = inhibition ([1]; at 17.2 µM (top of the series)) 12.4% | activity change, negative = inhibition [2] -13.6% | activity, negative = inhibition [3] 1.53%

CCN1CCN(c2cc3c(cc2F)c(=O)c(C(=O)O)cn3C2CC2)CC1
inactive: activity change, negative = inhibition ([1]; at 17.2 µM (top of the series)) 4.63% | activity change, negative = inhibition [2] 3.59% | activity, negative = inhibition [3] 20.5% | Potency [5] > 20.6 µM
